Test results from PubChem BioAssay (NCATS).
Values joined by “and” are separate entries in the source; they are usually repeats but may differ in a detail not shown here. Identical values can stand only once. Unmarked numbers belong to inactive results.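 The calls were made as follows: active = compounds whose dose series gives a full or clear partial fitted curve of increased nuclear translocation; inconclusive = weak partial curve or effect only at the top dose; inactive = no dose-dependent translocation response.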 Residues, ends and D or L forms follow the SMILES beside them. *: point of attachment. Cbz = O=C(OCc1ccccc1)*

What follows are compounds tested against Glucocorticoid receptor (Homo sapiens) (UniProt P04150) (assay: GR-GFP Redistribution (AID 450)). Conditions: U2OS GR-GFP nuclear translocation, laser cytometry, 2 h.
Excerpt: NIH Molecular Libraries Screening Centers Network [MLSCN]
NIH Chemical Genomics Center [NCGC]
The glucocorticoid receptor (GR) Redistribution assay (BioImage) enables the visualization of GR cytoplasmic to nuclear translocation by the use of a GR-GFP fusion. GR is normally cytosolic, however ligands such as dexamethasone, cause nuclear translocation where the protein binds to response elements and interacts with various co-factors to modulate transcription. Because both functional agonists and antagonists can induce nuclear translocation, this assay can detect ligands regardless of their effects on gene expression. GR-GFP expressing U20S cells were used here. Dexamethasone was the positive control for translocation and data normalization. Detection of nuclear translocation was performed in 1536-well plates using the Acumen laser scanning plate cytometer (TTP LabTech). Validation of this assay and a detailed protocol have been described.
NCGC Assay Protocol Summary:
GR-GFP U2OS cells were maintained in DMEM with Glutamax and high glucose, 1% v/v penicillin-streptomycin, and 0.5 mg/mL Geneticin. For cell culture, 10% […] fetal bovine serum (FBS) was used (Invitrogen #26140-079). For cell plating 10% dextran, charcoal-stripped FBS (Hyclone SH30068.03) was used. U2OS cells were trypsin treated, suspended in medium, and passed through a 40 um basket filter. The cells were seeded at 600 cells/5 uL/well into clear-bottom black sided 1536-well plates and incubated for approximately 20 hrs, 37degC, 5%, CO2 in a tissue culture incubator. Twenty-three nL of compound was delivered by pin tool and the plates were incubated as above for 2 hrs. The compounds were tested as a 7-point titration ranging from 46 uM to 0.6 nM. The cells were fixed using the Kalypsys Washer/Dispenser station. The fixing protocol involved aspiration of the cell media, addition of 6 uL/well of PBS, aspiration of PBS, addition of 5uL/well of 100% methanol, aspiration of methanol, and addition of 3 uL/well PBS with 1.5 uM propidium iodide (PI). The plates were read by the Acumen Explorer using a 1 x 8 um scan of the whole well area. PI fluorescence triggered the collection of PI and GFP signals. A nuclei population was defined by a 10 to 100 um width and depth filter that eliminated small and large fluorescent particles. Two subpopulations of nuclei were then defined by peak intensity of GFP fluorescence to obtain translocated and untranslocated objects. The number of translocated objects was used for data normalization.
Keywords: NIH Roadmap, MLSCN, MLI, MLSMR, sOGT, qHTS, NCGC
Potency is read from the fitted curve at half-maximal effect.

Glucocorticoid receptor (Homo sapiens), sequence (P04150 whole entry, looked up): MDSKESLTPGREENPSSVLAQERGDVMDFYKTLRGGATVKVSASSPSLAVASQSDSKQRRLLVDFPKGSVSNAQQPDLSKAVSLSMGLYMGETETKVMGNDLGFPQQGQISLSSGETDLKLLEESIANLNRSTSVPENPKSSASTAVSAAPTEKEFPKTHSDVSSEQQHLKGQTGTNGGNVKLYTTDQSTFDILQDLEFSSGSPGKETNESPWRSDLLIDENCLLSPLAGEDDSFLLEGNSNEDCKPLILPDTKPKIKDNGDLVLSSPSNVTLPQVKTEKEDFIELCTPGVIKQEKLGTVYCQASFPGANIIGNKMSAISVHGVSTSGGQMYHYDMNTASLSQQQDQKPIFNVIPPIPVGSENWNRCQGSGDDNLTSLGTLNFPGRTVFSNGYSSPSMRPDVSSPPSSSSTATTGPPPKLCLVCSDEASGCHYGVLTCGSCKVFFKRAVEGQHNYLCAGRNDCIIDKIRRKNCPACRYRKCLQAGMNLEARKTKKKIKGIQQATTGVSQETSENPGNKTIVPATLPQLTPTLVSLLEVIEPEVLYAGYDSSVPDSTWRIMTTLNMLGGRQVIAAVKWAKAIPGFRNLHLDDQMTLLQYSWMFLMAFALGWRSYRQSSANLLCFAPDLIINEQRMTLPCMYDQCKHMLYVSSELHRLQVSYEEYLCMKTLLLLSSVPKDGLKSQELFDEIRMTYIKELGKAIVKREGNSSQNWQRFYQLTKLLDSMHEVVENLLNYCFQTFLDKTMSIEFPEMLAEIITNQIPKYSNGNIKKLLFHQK

Compound | Potency
CC(=O)NNC(=O)N1Cc2ccccc2Oc2ccc(Cl)cc21 | > 46 µM
N#C/C(=C\c1ccc(O)c(O)c1)C(=O)NCCCNC(=O)/C(C#N)=C/c1ccc(O)c(O)c1 | > 46 µM
CCCCCC[C@@H]([C@@H](C)O)n1cnc2c(N)ncnc21 | > 46 µM
COc1cc(CC(=O)O)ccc1O | > 46 µM
NCCS(=O)O | > 46 µM
NC1(C(=O)O)CC1 | > 46 µM
COc1cc2c(CCNC(C)=O)c[nH]c2cc1O | > 46 µM
Cc1nc(N=Nc2ccc(C(=O)O)cc2)c(COP(=O)(O)O)c(C=O)c1O | > 46 µM
O=C(O)/C=C/c1ccc(O)c(O)c1 | > 20.6 µM
CCCCCCC/C=C\CCCCCCCCC(=O)O | > 46 µM
O=C(c1ccc2c(c1)OCCO2)N1CCCCC1 | > 46 µM
O=c1onc2n1-c1cc(Br)ccc1OC2 | > 46 µM
CCn1c(=O)[nH]c2cc(Cl)c(Cl)cc21 | > 46 µM
CC(C)[C@H](NC(=O)OCc1ccccc1)C(=O)N[C@H](C=O)Cc1ccccc1 (Cbz-Val-Phe-aldehyde) | > 46 µM
COc1cc(CNC(=O)CCCCCCC(C)C)ccc1O | > 46 µM
O=C(O)C1=CC(=C(c2ccc(O)c(C(=O)O)c2)c2ccc(O)c(C(=O)O)c2)C=CC1=O | > 46 µM
CCCc1c(OCCCOc2ccc(OCC(=O)O)cc2)ccc(C(C)=O)c1O | > 46 µM
CCCOC(=O)c1c(-c2ccccc2)nc(CC)c(C(=O)SCC)c1CCC | > 46 µM
NC[C@@H]1O[C@H](c2ccccc2)Cc2c1ccc(O)c2O | > 46 µM
Cc1ccc2c(c1)C(N1CCN(C)CC1)=Nc1cccnc1N2 | > 46 µM

Compound | Potency
CCCCCCCCCCC/C=C\C(C)(C)/C=C\CCCC(=O)O | > 46 µM
NCCCNCCCCNCCCN | > 46 µM
NCCNS(=O)(=O)c1cccc2c(Cl)cccc12 | > 46 µM
O=C(O)/C(=C/c1c(C(=O)O)[nH]c2cc(Cl)cc(Cl)c12)c1ccccc1 | > 46 µM
COc1ccccc1N1CCN(CCCCNC(=O)c2ccc3ccccc3c2)CC1 | > 46 µM and > 20.6 µM
N=C(N)c1ccc(N)cc1 | > 46 µM
CC[C@H](NC(=O)c1c(C)c(-c2ccccc2)nc2ccccc12)c1ccccc1 | > 46 µM
O=c1[nH]c2ccccc2c2ccccc12 | > 46 µM
CCN1C(=O)C=CC1=O | > 46 µM
COc1ccccc1N1CCN(CCCCN2C(=O)c3ccccc3C2=O)CC1 | > 46 µM
CCCn1c(=O)c2[nH]c(C3CCCC3)nc2n(CCC)c1=O | > 46 µM and > 20.6 µM
NC(N)=NC(N)=Nc1cccc(Cl)c1 | > 46 µM
OC1(c2ccc(Cl)cc2)CCN(Cc2c[nH]c3ccccc23)CC1 | > 46 µM
CC[N+](CC)(CC)CC(=O)Nc1c(C)cccc1C | > 46 µM
Cn1c(=O)c2[nH]c(C3CCCC3)nc2n(C)c1=O | > 46 µM
CCCCCCN(CCCCCC)C(=O)Cc1c(-c2ccc(F)cc2)[nH]c2ccccc12 | > 46 µM
Fc1ccc(CN(C2=NCCN2)c2c(Cl)cccc2Cl)cc1 | > 46 µM
O=c1onc2cnc3ccccc3n12 | > 46 µM
O=C(OCCN1CCOCC1)C1(c2ccccc2)CCCCC1 | > 46 µM
C[N+](C)(C)CC=O | > 46 µM
